UHRF1 MBD2 ctr = UHRF1 methylated DNA binding inhibitors, primary screen, counter-screen for MBD2 inhibitor project, biochemical, TR-FRET, human UHRF1, single concentration. actives 0.75% (n = 370,000). E3 ubiquitin-protein ligase UHRF1 (Homo sapiens), Q96T88. inhibition, % at 4.4 µM. UHRF1 binding to methylated oligo; in the data active means inhibition above about 21%;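 further: UHRF1 SRA domain binding a hemimethylated CpG hairpin DNA probe; 0% = median of test compound wells and 100% = reference inhibitor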
MBD2 DNA inh = inhibitors of MBD2 binding to methylated DNA, primary screen, biochemical, TR-FRET, DNA-binding domain, human | Methyl-CpG-binding domain protein 2 (Homo sapiens), Q9UBB5 | MBD2 binding to methylated oligonucleotide | inhibition, % at 4.4 µM | actives 0.31% (n = 370,000); in the data active means inhibition above about 13%
Target sequence (Q9UBB5 whole entry, looked up, the tested form may be a part): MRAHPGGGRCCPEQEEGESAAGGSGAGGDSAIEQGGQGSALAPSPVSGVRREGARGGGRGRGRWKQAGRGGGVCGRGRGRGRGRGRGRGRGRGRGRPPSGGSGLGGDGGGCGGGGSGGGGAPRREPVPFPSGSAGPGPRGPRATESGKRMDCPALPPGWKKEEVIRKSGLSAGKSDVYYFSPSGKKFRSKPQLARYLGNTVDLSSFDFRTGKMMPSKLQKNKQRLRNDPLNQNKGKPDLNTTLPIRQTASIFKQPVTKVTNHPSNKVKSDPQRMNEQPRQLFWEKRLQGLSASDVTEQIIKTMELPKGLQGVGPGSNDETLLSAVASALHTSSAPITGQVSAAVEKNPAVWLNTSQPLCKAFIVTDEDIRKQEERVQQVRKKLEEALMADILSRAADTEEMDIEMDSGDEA
LEDGF integ inh = blockers of LEDGF/p75-dependent integrase strand transfer – biochemical, TR-FRET, high throughput, primary screen. HIV-1 integrase (with human LEDGF/p75). actives 0.64% (n = 370,000). TR-FRET IN-LEDGF/p75 DNA integration, Eu/Cy5. inhibition, % at 3.7 µM;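 active means inhibition above the screen-wide mean plus 3 SD, cut at about 13% in these data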;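 further: signal is the Cy5 over europium emission ratio at 671 and 618 nm; 0% = plate median of compound wells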
PLC-beta3 inh = human PLC-beta3 inhibitors, primary screen, biochemical, fluorescence; 1-phosphatidylinositol 4,5-bisphosphate phosphodiesterase beta-3 (Homo sapiens), Q01970; Purified PLC-beta3, fluorogenic substrate; inhibition, % at 12.2 µM; actives 0.18% (n = 370,000); in the data active means inhibition above about 11%;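 further: 0% = median of compound wells on plate and 100% = full blocker control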
PLCg1 inh = PLC-gamma1 enzyme inhibitors, primary screen, biochemical, fluorescence, purified enzyme | 1-phosphatidylinositol 4,5-bisphosphate phosphodiesterase gamma-1 (Homo sapiens), P19174 | fluorogenic substrate | inhibition, % at 12.2 µM | actives 0.84% (n = 370,000) | AID 720700, 2013; in the data active means inhibition above about 9.5%
IN multimer act = HIV-1 IN multimer formation enhancers, counter-screen for LEDGF/p75 integration inhibitor project, biochemical, TR-FRET; shares compounds with LEDGF integ inh; TR-FRET HIV-1 integrase multimerization; activation, % at 7.7 µM; actives 17% (n = 2,000); in the data active means activation above about 8.9%
TRFRET interf = TR-FRET optical interference artefacts, confirmation, artefact control for LEDGF/p75-dependent integration inhibitor project, biochemical, HIV-1 IN multimerization | shares compounds with LEDGF integ inh | TR-FRET optical interference counterscreen | inhibition, % at 7.7 µM | 2,000 tested, under 10 active | AID 1053135, 2014;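 active means inhibition above the mean over all tested compounds plus 3 SD, which no compound reached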;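 further: 0% = integrase with antibodies and DMSO and 100% = antibodies without integrase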
IN-LEDGF confirm = inhibitors of HIV-1 IN-LEDGF/p75 DNA integration, confirmation, biochemical, TR-FRET; actives 36% (n = 2,000); TR-FRET LEDGF/p75-dependent HIV-1 integration; shares compounds with LEDGF integ inh; AID 1053136, 2014; inhibition, % at 3.7 µM; in the data active means inhibition above about 14%
Starred values were filed as active, the others as inactive; nt = no result shown; ! = not active in a repeat. Shown are actives, neighbours in structure and some others; about 2.3% of the full set was active somewhere.

SMILES | UHRF1 MBD2 ctr | MBD2 DNA inh | LEDGF integ inh | PLC-beta3 inh | PLCg1 inh | IN multimer act | TRFRET interf | IN-LEDGF confirm
CCS(=O)(=O)N1CCC2(CC1)OCCN2S(=O)(=O)c1ccccc1 | 17 | 8 | 26* | -3 | 3 | -6 | 22 | 6
Oc1cc(Nc2ccccc2)cc2cccnc12 | -4 | -4 | 3 | -8 | -12 | nt | nt | nt
O=c1cc(-c2ccc(O)cc2)oc2c([C@@H]3O[C@H](CO)[C@@H](O)[C@H](O)[C@H]3O)c(O)c([C@@H]3O[C@H](CO)[C@@H](O)[C@H](O)[C@H]3O)c(O)c12 | -4 | -2 | -3 | -6 | -3 | nt | nt | nt
COc1cc(/C=N/Nc2nncn2/N=C/c2ccc(O)c(OC)c2)ccc1O | 10 | 2 | 48* | 4 | 9 | 7 | -24 | -6
CCC(CNc1cc(OC)cc2cccnc12)NC1CCCCC1 (centres undefined) | 9 | -16 | 58* | -63 | -30 | 6 | -22 | 76*
CCCCNC(=O)C[C@H]1C[C@@]2(C(=O)OC)C(=C[C@H](C(C)(C)C)O[C@@H]2C)N(Cc2cccc3ccccc23)C1=O | -3 | 3 | -2 | 7 | 4 | nt | nt | nt
CN(C)CCCNc1oc(/C=C/c2cccs2)nc1S(=O)(=O)c1ccccc1 | -3 | -4 | 3 | -120 | -96 | nt | nt | nt
O=c1c2ccccc2nnn1CSc1ccccc1F | -1 | 3 | 1 | 4 | 0 | nt | nt | nt
CCCN(CC1CC1)C(=S)NC(=O)c1cc(Br)ccc1Cl | -6 | -7 | 17* | -5 | 1 | 0 | 2 | 10
O=c1oc(/C=C/c2ccco2)nc2sc3c(c12)CCC3 | 40* | 12 | 25* | -20 | -10 | 1 | -4 | 2
C[C@H]1[C@@H](C(=O)N2CCCC2)CC(=O)/C(=N/OCc2ccccc2)C[C@@H]1c1ccccc1 | 1 | 0 | -1 | -1 | 2 | nt | nt | nt
CCOC(=O)N1CCN(C(=O)CCc2ccccc2)CC1 | 3 | -6 | 56* | -2 | 1 | 6 | -29 | 0
COC(=O)c1ccc2nc(-c3ccc(C)cc3)c(Cc3ccsc3)n2c1 | 20 | -2 | 4 | -89 | -64 | nt | nt | nt
C[c-]1[c-](C)[c-](C)[c-](C)[c-]1C.[Fe].c1cc2nccc(N3CCCC3)[c-]2c1 (centres undefined) | 14 | 5 | 20*! | -26 | -15 | 0 | 1 | 49*
Oc1cc(NCCN2CCOCC2)cc2cccnc12 | 4 | 0 | 37* | -52 | -39 | -3 | 10 | 42*
COc1ccc2nc(NC(=S)N(C)C)sc2c1 | -5 | -8 | 17* | 9 | 15* | 2 | -12 | 16*
CCCc1cnc(Nc2nc(C(N)Cc3ccc(OC)cc3)cs2)nc1 (centres undefined) | 0 | 6 | 13* | 4 | 3 | -1 | 4 | -8
COc1ccccc1Cc1c(-c2ccc(OC)c(OC)c2)nc2ccc(C)cn12 | 14 | 3 | -1 | -61 | -44 | nt | nt | nt
CC(C)(C)CCN1C[C@@H]2C(CNC(=O)c3cc(Cl)cc(Cl)c3)[C@@H]2C1 (some centres undefined) | -1 | -5 | 2 | 4 | 1 | nt | nt | nt
CCc1ccc(N2C=C(C(=O)OC)C(c3cccc4ccccc34)C(C#N)=C2N)cc1 (centres undefined) | 7 | 9 | 22* | -87 | -50 | 1 | -3 | 4
CCCN(CC1CC1)c1nc(C)nc2c1nnn2Cc1ccccc1 | -1 | 5 | 2 | 5 | 3 | nt | nt | nt
